In PubChem BioAssay (Tox21):
Where “and” joins values, the source holds several entries; their conditions need not be identical. Equal values may be shown once. Inconclusive results are not listed. Entries that show only a call come without a potency. Calls of active or inactive are those of the source. Unless noted, calls come from the whole dose curve; as a rule, active = well fitted curve in the direction sought with a large enough effect in the repeat runs; inconclusive = weak or mixed curves; inactive = no such curve, though single readings can be large; an effect the other way counts as inactive or inconclusive.

Tests used:
[1] = qHTS assay to identify small molecule antagonists of the glucocorticoid receptor (GR) signaling pathway - cell viability counter screen (AID 720693); note: nearly all actives have a fitted effect of over 55% in size
[2] = qHTS assay for identifying genotoxic compounds that show differential cytotoxicity against isogenic chicken DT40 cell lines with known DNA damage response pathways - Rev3 mutant cell line (AID 743014); note: nearly all actives have a fitted effect of over 55% in size; note: potency is the fitted concentration of half-maximal effect
[3] = qHTS assay for identifying genotoxic compounds that show differential cytotoxicity against isogenic chicken DT40 cell lines with known DNA damage response pathways - Rad54/Ku70 mutant cell line (AID 743015); note: nearly all actives have a fitted effect of over 60% in size; note: potency is the fitted concentration of half-maximal effect
[4] = qHTS assay to identify small molecule antagonists of the androgen receptor (AR) signaling pathway - cell viability counter screen (AID 743033; note: nearly all actives have a fitted effect of over 45% in size)
[5] = molecular target: Androgen receptor (Homo sapiens) (UniProt P10275); assay: qHTS assay to identify small molecule antagonists of the androgen receptor (AR) signaling pathway (AID 743035; active = well fitted inhibition curve with a large enough effect in the signal ratio in the repeat runs, not every such curve was filed as active; the % refers to the signal ratio; note: potency is the fitted concentration of half-maximal effect)
Sequence of Androgen receptor (Homo sapiens) (P10275 whole entry, looked up): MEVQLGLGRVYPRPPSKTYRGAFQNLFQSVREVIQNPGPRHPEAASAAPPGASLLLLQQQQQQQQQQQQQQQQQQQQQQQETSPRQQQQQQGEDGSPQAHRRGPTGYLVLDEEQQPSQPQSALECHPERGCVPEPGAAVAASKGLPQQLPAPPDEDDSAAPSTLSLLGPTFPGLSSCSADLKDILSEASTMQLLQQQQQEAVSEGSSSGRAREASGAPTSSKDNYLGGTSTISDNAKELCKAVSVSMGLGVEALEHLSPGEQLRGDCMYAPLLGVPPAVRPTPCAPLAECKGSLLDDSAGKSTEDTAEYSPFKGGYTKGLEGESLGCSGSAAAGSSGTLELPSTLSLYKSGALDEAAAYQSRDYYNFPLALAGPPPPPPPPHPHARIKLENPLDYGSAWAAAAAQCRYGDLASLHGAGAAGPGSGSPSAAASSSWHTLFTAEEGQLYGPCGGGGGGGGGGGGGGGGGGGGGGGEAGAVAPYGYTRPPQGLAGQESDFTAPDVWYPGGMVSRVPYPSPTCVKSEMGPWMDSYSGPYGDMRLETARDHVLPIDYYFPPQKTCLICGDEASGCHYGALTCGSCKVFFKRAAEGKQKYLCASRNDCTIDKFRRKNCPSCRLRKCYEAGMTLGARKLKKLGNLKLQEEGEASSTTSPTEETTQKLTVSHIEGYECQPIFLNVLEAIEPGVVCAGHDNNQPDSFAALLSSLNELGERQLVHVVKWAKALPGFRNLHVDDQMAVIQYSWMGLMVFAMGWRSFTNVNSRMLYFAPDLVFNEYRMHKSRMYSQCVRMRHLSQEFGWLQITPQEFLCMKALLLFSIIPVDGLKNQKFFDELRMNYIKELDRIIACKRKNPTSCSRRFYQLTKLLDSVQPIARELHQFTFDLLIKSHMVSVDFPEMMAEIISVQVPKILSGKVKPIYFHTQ
Method in brief: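 In this cell-based reporter screen, compounds were tested in concentration series against R1881-activated HEK293 cells expressing beta-lactamase under UAS control; after 16 h at 37C, FRET substrate was added and fluorescence read 2 h later.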

[6] = molecular target: Androgen receptor (Homo sapiens) (UniProt P10275); assay: qHTS assay to identify small molecule agonists of the androgen receptor (AR) signaling pathway (AID 743036; active = well fitted activation curve with a large enough effect in the signal ratio in the repeat runs, with a control signal flat, not every such curve was filed as active; the % refers to the signal ratio)
Method in brief: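 Activation was read as beta-lactamase FRET signal from LiveBLAzer B/G substrate, added for 2 h at room temperature. Before that, GeneBLAzer AR-UAS-bla GripTite (HEK293) cells had 16 h compound exposure at 37C.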

[7] = molecular target: Androgen receptor (Homo sapiens) (UniProt P10275); assay: qHTS assay to identify small molecule agonists of the androgen receptor (AR) signaling pathway using the MDA cell line (AID 743040; note: nearly all actives have a fitted effect of over 20% in size; note: potency is the fitted concentration of half-maximal effect)
Method in brief: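 Stable MMTV-luciferase reporter in MDA-kb2 cells; note the promoter carries GR as well as AR response elements. 16 h compound treatment, 37C, 0% CO2; ONE-Glo luminescence endpoint.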

[8] = molecular target: Androgen receptor (Homo sapiens) (UniProt P10275); assay: qHTS assay to identify small molecule antagonists of the androgen receptor (AR) signaling pathway using the MDA cell line (AID 743042; note: nearly all actives have a fitted effect of over 55% in size)
Method in brief: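 Antagonist mode: compounds plus R1881 agonist added to MDA-kb2 AR-luc cells, incubated 16 h at 37C. Luciferase reporter luminescence quantified, with multiplexed CellTiter-Fluor readout for cell viability.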

[9] = qHTS assay for identifying genotoxic compounds that show differential cytotoxicity against isogenic chicken DT40 cell lines with known DNA damage response pathways - wild type cell line (AID 743012); note: nearly all actives have a fitted effect of over 60% in size; note: potency is the fitted concentration of half-maximal effect
Method in brief: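 300 wt DT40 cells/well; cpd (DMSO) pintool-transferred after ~0.5 h at 37 C/5% CO2; 40 h incubation; CellTiter-Glo added, 30 min RT; luminescence read.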

[10] = qHTS assay to identify small molecule antagonists of the androgen receptor (AR) signaling pathway using the MDA cell line - cell viability counter screen (AID 743041; note: nearly all actives have a fitted effect of over 45% in size)
Method in brief: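 Using the breast carcinoma line MDA-kb2 AR-luc, test chemicals were co-incubated with R1881 for 16 h; CellTiter-Fluor reagent, added at 15.5 h, provided a fluorescence measure of live cells.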

| SMILES | Potency [1] | Potency [2] | Potency [3] | Potency [4] | Potency [5] | outcome [6] | Potency [7] | outcome [8] | Potency [9] | Potency [10] |
| --- | --- | --- | --- | --- | --- | --- | --- | --- | --- | --- |
| COC(=O)c1c(C(F)F)nc(C(F)(F)F)c(C2=NCCS2)c1CC(C)C | inactive | 61.1 µM (active) | 61.1 µM (active) | inactive | inactive | inactive | inactive | inactive |  |  |
| O=C(N[C@H]1CN2CCC1CC2)c1cc2ccoc2cn1 | inactive |  |  | inactive | inactive | inactive | inactive | inactive | inactive | inactive |
| CN1CCN(C(=O)O[C@H]2c3nccnc3C(=O)N2c2ccc(Cl)cn2)CC1 | inactive |  | inactive | inactive |  |  |  |  | inactive | inactive |
| BrCCCCCCBr | inactive |  | inactive | inactive |  |  |  |  | inactive | inactive |
| ClCC(Cl)Cl | inactive | inactive | inactive | inactive |  |  |  |  |  | inactive |
| OCCSCSCCO | inactive |  | inactive | inactive |  |  |  |  | inactive | inactive |
| CCCCC(=O)Cl | inactive |  | inactive | inactive |  |  |  |  | inactive | inactive |
| CSc1nc(N=[N+]=[N-])nc(NC(C)C)n1 | inactive | 61.1 µM (active) |  | inactive |  |  |  |  |  | inactive |
| O=CNC(N1CCN(C(NC=O)C(Cl)(Cl)Cl)CC1)C(Cl)(Cl)Cl (stereo unspecified) | inactive | 61.1 µM (active) |  |  | 6.16 µM (active) | inactive | inactive | inactive |  | inactive |
| COCC(=O)N(c1c(C)cccc1C)N1CCOC1=O | inactive |  |  | inactive |  |  |  |  | inactive | inactive |
| CC(C)(C)NCC(O)c1cc(Cl)c(N)c(Cl)c1 (stereo unspecified) | inactive |  | inactive |  | inactive | inactive | inactive | inactive | inactive |  |
| CN1C(=S)CN=C(c2ccccc2)c2cc(Cl)ccc21 | inactive |  |  | inactive |  |  |  |  | 23.7 µM (active) |  |
| CC1(C)CON(Cc2ccccc2Cl)C1=O | inactive | 68.6 µM (active) |  | inactive |  |  |  |  |  | inactive |
| Nc1c(Br)cc([N+](=O)[O-])cc1[N+](=O)[O-] | inactive |  |  | inactive |  |  | inactive | inactive | inactive |  |
| CNC(=O)Oc1c(C(C)(C)C)cc(C)cc1C(C)(C)C | inactive |  |  | inactive | inactive | inactive | inactive | inactive | inactive | inactive |
| CC(=O)Nc1cc([As](=O)(O)O)ccc1O | inactive |  | inactive |  |  |  |  |  | inactive | inactive |
| COc1ccc2c(c1OC)CN1CCc3cc4c(cc3C1C2)OCO4 (stereo unspecified) | inactive |  |  |  |  | inactive | inactive | inactive | 11.4 µM (active) | inactive |
| Cc1cc(C)nc(Nc2ccccc2)n1 | inactive |  |  | inactive |  |  |  |  | inactive | inactive |
| O=c1oc2ccccc2c(O)c1C1CCCc2ccccc21 (stereo unspecified) | inactive |  |  | inactive |  |  |  |  | inactive |  |
| Nc1n[nH]c(N)n1 | inactive | inactive |  | inactive |  |  |  |  |  |  |

| SMILES | Potency [1] | Potency [2] | Potency [3] | Potency [4] | Potency [5] | outcome [6] | Potency [7] | outcome [8] | Potency [9] | Potency [10] |
| --- | --- | --- | --- | --- | --- | --- | --- | --- | --- | --- |
| CCCSP(=O)(OCC)Oc1ccc(Br)cc1Cl (stereo unspecified) | inactive |  |  | inactive |  |  |  |  |  | inactive |
| CC1(C(=O)Nc2ccc(O)c(Cl)c2Cl)CCCCC1 |  | 61.1 µM (active) | 61.1 µM (active) | inactive |  |  |  |  | 68.6 µM (active) | inactive |
| CCC(C)(C)c1cc(-n2nc3ccccc3n2)c(O)c(C(C)(C)CC)c1 |  | inactive | inactive | inactive | inactive | inactive | inactive | inactive | inactive | inactive |
| C=C(C)[C@@H]1CC=C(C=O)CC1 |  | 61.1 µM (active) | 54.5 µM (active) | inactive |  |  |  |  | 54.5 µM (active) | inactive |
| O=C(Nc1ccccc1)N(Cc1ccc(Cl)cc1)C1CCCC1 |  | 0.611 µM (active) | 1.54 µM (active) | inactive |  |  |  |  | 3.86 µM (active) | inactive |
| C(CCOCC1CO1)COCC1CO1 (stereo unspecified) |  | 1.07 µM (active) | 15.1 µM (active) | inactive |  |  |  |  | 12 µM (active) |  |
| COP(=S)(OC)Oc1ccc(S(N)(=O)=O)cc1 | inactive |  | inactive | inactive |  |  |  |  |  | inactive |
| CCC/C(=N\OCC)C1=C(O)CC(CC(C)SCC)CC1=O (stereo unspecified) | inactive | 61.5 µM (active) |  |  |  |  |  |  |  | inactive |
| C=CCC1=C(C)[C@@H](OC(=O)[C@@H]2[C@@H](C=C(C)C)C2(C)C)CC1=O |  | 24.3 µM (active) | 15.4 µM (active) | inactive |  |  |  |  | 15.4 µM (active) |  |
| N#CCNCC#N | inactive |  | inactive | inactive |  |  |  |  |  | inactive |
| C#C[C@]1(O)C=C[C@H]2[C@@H]3CCC4=CC(=O)CC[C@@H]4[C@H]3CC[C@@]21CC |  | 26.6 µM (active) | 23.7 µM (active) | inactive | 0.19 µM (active) |  | 0.0133 µM (active) | inactive | 23.7 µM (active) | inactive |
| O=C(O)c1ccc2[nH]cc(CCCCN3CC=C(c4ccccc4)CC3)c2c1 |  | inactive | inactive | inactive | inactive | inactive | inactive | inactive | inactive | inactive |
| COC(=O)C(C)Oc1ccc(Oc2ccc(Cl)cc2Cl)cc1 (stereo unspecified) | inactive |  |  | inactive |  |  |  |  |  | inactive |
| CNCC(=O)c1ccc(O)c(O)c1 |  | inactive | inactive | inactive |  |  |  |  | inactive | inactive |
| COc1ncc(F)c2nc(S(=O)(=O)Nc3c(F)cccc3F)nn12 |  | inactive | inactive | inactive | inactive |  | inactive | inactive | inactive | inactive |
| COP(=S)(OC)Oc1c(Cl)cc(C)cc1Cl | inactive |  |  | inactive |  |  |  |  |  | inactive |
| COc1cc2c(cc1OC)[C@@]13CCN4CC5=CCO[C@H]6CC(=O)N2[C@H]1[C@H]6[C@H]5C[C@H]43 |  | 24.3 µM (active) | 26.6 µM (active) and 13.7 µM (active) | inactive |  |  |  |  | 24.3 µM (active) |  |
| CCc1cc2c(s1)-n1c(C)nnc1CN=C2c1ccccc1Cl | inactive |  |  | inactive |  |  |  |  |  | inactive |
| Cc1cnc[nH]1 |  | inactive | inactive | inactive | inactive | inactive | inactive | inactive | inactive | inactive |
